# Tests used:
# Conditions in all cases: concentration: 1 μM, replicates: in singlicate; n = 1
# [1] = system: EIF2AK1
# [2] = system: EPHA1
# [3] = system: EPHA2
# [4] = system: EPHA3
# [5] = system: EPHA4
# [6] = system: EPHA5
# [7] = system: EPHA6
# [8] = system: EPHA7
# [9] = system: EPHA8
# [10] = system: EPHB1
# 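Also: KINOMEscan kinase panel screen.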
SMILES,%Inh [1] [%],%Inh [2] [%],%Inh [3] [%],%Inh [4] [%],%Inh [5] [%],%Inh [6] [%],%Inh [7] [%],%Inh [8] [%],%Inh [9] [%],%Inh [10] [%]
COc1ccc(NC(=O)Nc2ccc(C)c(-c3ccc(C(=O)Nc4ccncc4)cc3)c2)cc1 [GSK1398475],0,6,8,13,1,0,11,4,14,13
COC(=O)c1cccc(NC(=O)NCCNc2ccnc(Nc3ccc(F)cc3)n2)c1 [GSK1379883],0,5,32,0,7,0,20,3,9,4
Cc1cccc(-c2nc(Nc3ccc4[nH]nnc4c3)c3ccccc3n2)n1 [GW867587],0,0,0,0,0,0,0,0,0,6
Cl.Cn1ccc(-c2cccc(Nc3ccnc4cc(-c5nccs5)ccc34)c2)n1 [GW525701],0,25,0,100,0,0,0,6,7,14
FC(F)(F)c1ccc(-c2cc(-c3c[nH]nc3-c3ccccn3)ccn2)cc1 [GW599550],100,2,0,13,0,0,0,5,9,30

# From publication PMC5540273 (PLoS ONE, 2017)
